Assay [1] deals with Estrogen receptor (Homo sapiens) (UniProt P03372). Kind of assay: ATG_ERa_TRANS: Attagene TRANS-FACTORIAL HepG2 Assay for human Estrogen Receptor alpha (ERa) (AID 2282970; active = hit-call score of the fitted dose curve at least 0.9, where 1 is the maximum). The following applies: HepG2 Attagene TRANS ERa GAL4 reporter, mRNA. Summed up:
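Transfected HepG2 cells carrying GAL4-UAS-driven reporter units were dosed for 24 hours. Total RNA was reverse-transcribed, reporter sequences PCR-amplified, FAM-labelled, HpaI-digested and resolved by capillary electrophoresis. Increases over DMSO control defined activity.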

Assay [2] is described as follows: CCTE_Harrill_HTTr_Apoptosis_MCF7: CCTE's 6-hour Apoptosis Assessment for the High-Throughput Transcriptomics (HTTr) Platform, in MCF-7 cells cultured in DMEM + 10% fetal bovine serum, Harrill Lab (AID 2284011). Summed up:
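Cells are dosed with test chemicals at eight concentrations and imaged 6 hours later for caspase-3/7 activity using a green fluorogenic detection reagent. Activity is fitted in both directions against DMSO controls.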

The nature of assay [3]: CCTE_Harrill_HTTr_CellCount_MCF7: CCTE's Cell Proliferation Assessment for the High-Throughput Transcriptomics (HTTr) Platform, Harrill Lab (AID 2284012; active = hit-call score of the fitted dose curve at least 0.9, where 1 is the maximum;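 also: cells exposed to compound for six hours; intended direction is loss of nuclei count meaning fewer cells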). In short, it runs like this:
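Cell count from high-content imaging of Hoechst-labeled nuclei serves as viability/growth readout. Chemicals were applied to MCF-7 cells in eight concentrations for six hours, with fitting in both directions relative to DMSO.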

In assay [4] the target is Estrogen-related receptor gamma (Homo sapiens) (UniProt P62508). Description: ATG_ERRg_TRANS: Attagene TRANS-FACTORIAL HepG2 Assay for human Estrogen-Related Receptor gamma (ERRg) (AID 2282977; active = hit-call score of the fitted dose curve at least 0.9, where 1 is the maximum;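 also: hits increase reporter signal over DMSO so potencies reflect activators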). Conditions: HepG2 Attagene TRANS reporter, ERRg transactivation. In short, it runs like this:
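Exogenous NR-Gal4 chimera activity measured as reporter transcript induction after 24 h in transiently transfected HepG2 cells. RNA reverse-transcribed, PCR-amplified, 6-FAM-labelled and resolved by capillary electrophoresis; increase over DMSO baseline.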

Assay [5] has as its target Estrogen receptor beta (Homo sapiens) (UniProt Q92731). Kind of assay: OT_ER_ERbERb_0480: Odyssey Thera (OT) 8-hour HEK293T Protein-Complementation Assay for Estrogen Receptor-beta/-beta Homodimer (AID 2283357; active = hit-call score of the fitted dose curve at least 0.9, where 1 is the maximum;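 also: active means signal gain over DMSO baseline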). Summed up:
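ER-beta LBD homodimer PCA stably expressed in HEK293T; 8 h compound exposure, then formaldehyde fixation and Draq5 staining. Gain in nuclear/cytoplasmic fluorescence intensity versus DMSO vehicle, read on laser scanning cytometer.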

The target is the same in assay [6]. Kind of assay: OT_ER_ERbERb_1440: Odyssey Thera (OT) 24-hour HEK293T Protein-Complementation Assay for Estrogen Receptor-beta/-beta Homodimer (AID 2283380; active = hit-call score of the fitted dose curve at least 0.9, where 1 is the maximum;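 also: scored as signal increase over DMSO baseline for both agonists and antagonists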). In short, it runs like this: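 Fluorescence increase, nuclear for agonists or whole-cell for antagonists, relative to DMSO vehicle, quantified by laser scanning cytometer after fixation and Draq5 staining. Readout from 24 h treatment of HEK293T cells carrying complementation-paired ER beta LBD (aa 310-547).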

The target of assay [7] is Retinoic acid receptor RXR-alpha (Homo sapiens) (UniProt P19793). Kind of assay: OT_NURR1_NURR1RXRa_1440: Odyssey Thera (OT) 24-hour HEK293T Protein Complementation Assay for Nurr1/retinoid X receptor (RXR) (AID 2283386; active = hit-call score of the fitted dose curve at least 0.9, where 1 is the maximum). In short, it runs like this:
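Gain in fluorescence, fitted relative to DMSO, reflects Nurr1–RXRα association in HEK293T cells after 24 h dosing. Bait and prey are each linked to a reporter-protein fragment that reassembles on interaction.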

Assay [8] addresses Peroxisome proliferator-activated receptor gamma (Homo sapiens) (UniProt P37231). Description: OT_PPARg_PPARgSRC1_1440: Odyssey Thera (OT) 24-hour Protein-Complementation Assay for Peroxisome Proliferator-activated Receptor Gamma/ SRC-1 Co-activator (AID 2283388; active = hit-call score of the fitted dose curve at least 0.9, where 1 is the maximum;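 also: nuclear to cytoplasmic ratio of reconstituted Venus YFP fluorescence in fixed imaged cells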). Summed up: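 Transient HEK293T, YFP fragments 1-158/159-239 (mutant IFP1/IFP2) fused to PPARg/SRC-1; 24 h dosing; fix 4% formaldehyde, Draq5; Opera imaging 488/635 nm; N/C ratio, gain vs DMSO.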

Assay [9] can be described thus: ACEA_AR_agonist_AUC_viability: ACEA Biosciences xCELLigence Real-Time Cell Analysis on Androgen Receptor Agonism for Viability (AID 2283775; active = hit-call score of the fitted dose curve at least 0.9, where 1 is the maximum). Summed up: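 22Rv1 cells; impedance growth kinetics; 8-pt 1:4 dilutions from 100 uM top final, ≤0.5% DMSO; n = 2; 80 h read; AUC viability, loss-of-signal vs DMSO.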
The nature of assay [10]: ACEA_AR_antagonist_AUC_viability: ACEA Biosciences xCELLigence Real-Time Cell Analysis on Androgen Receptor Antagonism for Viability (AID 2283776; active = hit-call score of the fitted dose curve at least 0.9, where 1 is the maximum;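 also: 22Rv1 human prostate cancer cells growing on impedance electrode plates; area under impedance growth curve at 80 h after dosing as viability; hits lower the growth signal relative to DMSO meaning cytotoxicity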). Summed up:
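Impedance read-out (RT-CES): area under growth curve at 80 h post-dose, loss of signal scored vs DMSO baseline. 22Rv1 cells; 8-pt 1:4 series, top 100 uM final, ≤0.5% DMSO; biological duplicate.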

A short description of assay [11]: BSK_3C_Vis: BioMAP Diversity Plus: 3C Assay for Morphology Visualization (AID 2283025).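 Also: fitted both ways so gain or loss versus DMSO counts.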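 As to AC50: light microscopy image of cell morphology used as background control.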 Conditions: primary human endothelial cells (HUVEC). Summed up: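 Light-microscopy visualization of HUVEC cultures at 24 h post-treatment, with DMSO as baseline for bidirectional fitting.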
Read-out in assay [12]: Vascular endothelial growth factor receptor 2 (Homo sapiens) (UniProt P35968)
Description: BSK_4H_VEGFRII: BioMAP Diversity Plus: 4H Assay for Vascular endothelial growth factor receptor 2 (VEGFR2) Biomarker Activity (AID 2283031). Conditions: primary human endothelial cells (HUVEC); actives raise or lower the signal. In short, it runs like this: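 VEGFRII levels on human vascular endothelial primary cells were determined by ELISA at 24 hours post-dosing, with gain- or loss-of-signal fitted against DMSO controls.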

Read-out in assay [13]: Transforming growth factor beta 1 (TGFb1), TGFB1 (gene 7040)
Kind of assay: BSK_BE3C_TGFb1: BioMAP Diversity Plus: BE3C Assay for Transforming growth factor beta 1 (TGFb1) Biomarker Activity (AID 2283036;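 also: TGF-b1 protein level measured by ELISA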). The following applies: primary human bronchial epithelial cells; actives raise or lower the signal. In short, it runs like this:
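ELISA readout of TGF-b1 from human lung bronchial epithelial primary cells, taken 24 h post-treatment. Gain or loss of signal fitted relative to DMSO baseline, with parallel SRB staining for overt cytotoxicity.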

Read-out in assay [14]: Transforming growth factor beta 1 (TGFb1), TGFB1 (gene 7040)
Kind of assay: BSK_KF3CT_TGFb1: BioMAP Diversity Plus: KF3CT Assay for Transforming growth factor beta 1 (TGFb1) Biomarker Activity (AID 2283072). The following applies: primary human keratinocytes with fibroblasts; actives raise or lower the signal. Summed up:
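ELISA quantifies TGF-b1 at 24 h post-dose in a primary human skin co-culture of keratinocytes and fibroblasts, with gain or loss judged against DMSO. Parallel SRB total-protein staining flags overt cytotoxicity.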

A short description of assay [15]: BSK_BT_PBMCCytotoxicity: PBMC Cytotoxicity Assessment in the BioMAP Diversity Plus: BT Assay (AID 2284225).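 Also: PBMC viability measured by Alamar Blue dye reduction fluorescence.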 Conditions: primary human B cells with PBMC. Summed up: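 Viability by Alamar Blue reduction (6 h, ex/em 546/580 nm) after 90 h culture of SEB/TSST-1-activated PBMC (20 ng/mL each) given compound 1 h before activation. DMSO served as baseline for curve fitting.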

Read-out in assay [16]: Secreted IgG (sIgG), gene 3500
Description: BSK_BT_sIgG: BioMAP Diversity Plus: BT Assay for Secreted IgG (sIgG) Biomarker Activity (AID 2284226). The following applies: primary human B cells with PBMC. In short, it runs like this: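 ELISA quantitation of secreted IgG from human B cells co-cultured with PBMC, sampled 24 h post-dosing. Values fitted relative to DMSO vehicle as baseline, positive fitting direction.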

The nature of assay [17]: BSK_BT_Bcell_Proliferation: Viability Assessment in the BioMAP Diversity Plus: BT Assay for B cell Proliferation (AID 2284227). The following applies: primary human B cells with PBMC. Summed up:
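Human B cell/PBMC co-culture; test chemical added; 72 h; TCA fix (10%), 0.1% SRB stain, A560 for total protein as a proliferation read-out; positive-direction fit vs DMSO baseline.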

Read-out in assay [18]: Collagen IV, COL4A1 (gene 1282)
Description: BSK_MyoF_CollagenIV: BioMAP Diversity Plus: MyoF Assay for Collagen IV Biomarker Activity (AID 2284247). The following applies: primary human lung fibroblasts. Summed up: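 Collagen IV quantified by ELISA in human lung fibroblast cultures 24 h after chemical treatment, with DMSO as baseline. Parallel SRB staining (0.1% SRB after TCA fixation, 560 nm) flags overt cytotoxicity.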

Read-out in assay [19]: Matrix Metallopeptidase 1 (MMP1), MMP1 (gene 4312)
Description: BSK_MyoF_MMP1: BioMAP Diversity Plus: MyoF Assay for Matrix Metallopeptidase 1 (MMP1) Biomarker Activity (AID 2284268). Conditions: primary human lung fibroblasts. Summed up: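 MMP1 measured by ELISA 24 h after dosing primary human lung fibroblasts; cytotoxicity checked in parallel cultures by sulforhodamine B total-protein staining read at 560 nm.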

Read-out in assay [20]: TIMP metallopeptidase inhibitor 1 (TIMP1), TIMP1 (gene 7076)
Kind of assay: BSK_MyoF_TIMP1: BioMAP Diversity Plus: MyoF Assay for TIMP metallopeptidase inhibitor 1 (TIMP1) Biomarker Activity (AID 2284269). The following applies: primary human lung fibroblasts. Summed up: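 ELISA read-out of TIMP-1 from primary human lung fibroblast cultures 24 h after compound dosing; gain of signal relative to DMSO vehicle baseline defines activity.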

Values joined by “and” are separate entries in the source; they are usually repeats but may differ in a detail not shown here. Equal values may be shown once. Results filed as inconclusive are left out. The source holds several records for some structures; these can differ, active in one and inactive in another. Active and inactive are the calls of the source. The calls were made as follows, unless noted: active = hit-call score of the fitted dose curve at least 0.9, where 1 is the maximum; inactive = score below 0.9.

Estrogen-related receptor gamma (Homo sapiens), sequence (P62508 whole entry, looked up, the tested form may be a part): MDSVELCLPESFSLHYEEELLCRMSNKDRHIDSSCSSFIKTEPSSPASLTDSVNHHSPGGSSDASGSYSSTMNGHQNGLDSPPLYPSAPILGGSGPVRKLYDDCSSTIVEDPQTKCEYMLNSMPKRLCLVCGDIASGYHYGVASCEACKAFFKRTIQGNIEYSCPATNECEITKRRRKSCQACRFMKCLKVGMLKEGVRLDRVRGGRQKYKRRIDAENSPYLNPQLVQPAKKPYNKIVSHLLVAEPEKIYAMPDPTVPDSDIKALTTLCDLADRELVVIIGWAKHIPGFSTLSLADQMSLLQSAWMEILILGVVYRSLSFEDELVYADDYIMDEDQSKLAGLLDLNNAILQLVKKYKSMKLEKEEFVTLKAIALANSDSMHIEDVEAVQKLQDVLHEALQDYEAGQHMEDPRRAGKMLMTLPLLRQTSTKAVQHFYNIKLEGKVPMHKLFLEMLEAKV
Estrogen receptor beta (Homo sapiens), sequence (Q92731 whole entry, looked up, the tested form may be a part): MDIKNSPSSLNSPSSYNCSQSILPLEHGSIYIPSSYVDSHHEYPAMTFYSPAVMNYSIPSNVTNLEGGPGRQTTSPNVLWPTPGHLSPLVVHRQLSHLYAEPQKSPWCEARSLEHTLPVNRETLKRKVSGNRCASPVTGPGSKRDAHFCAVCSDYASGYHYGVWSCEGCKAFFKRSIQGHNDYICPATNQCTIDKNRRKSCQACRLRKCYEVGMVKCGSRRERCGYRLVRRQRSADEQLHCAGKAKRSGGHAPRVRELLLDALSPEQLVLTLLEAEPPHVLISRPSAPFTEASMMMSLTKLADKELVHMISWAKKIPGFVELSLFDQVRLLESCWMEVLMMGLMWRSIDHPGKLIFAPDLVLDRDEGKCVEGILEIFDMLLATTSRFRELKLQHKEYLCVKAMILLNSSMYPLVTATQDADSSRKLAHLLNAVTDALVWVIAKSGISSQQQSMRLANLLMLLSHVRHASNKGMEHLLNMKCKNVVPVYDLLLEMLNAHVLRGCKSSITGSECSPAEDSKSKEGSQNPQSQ
Estrogen receptor (Homo sapiens), sequence (P03372 whole entry, looked up, the tested form may be a part): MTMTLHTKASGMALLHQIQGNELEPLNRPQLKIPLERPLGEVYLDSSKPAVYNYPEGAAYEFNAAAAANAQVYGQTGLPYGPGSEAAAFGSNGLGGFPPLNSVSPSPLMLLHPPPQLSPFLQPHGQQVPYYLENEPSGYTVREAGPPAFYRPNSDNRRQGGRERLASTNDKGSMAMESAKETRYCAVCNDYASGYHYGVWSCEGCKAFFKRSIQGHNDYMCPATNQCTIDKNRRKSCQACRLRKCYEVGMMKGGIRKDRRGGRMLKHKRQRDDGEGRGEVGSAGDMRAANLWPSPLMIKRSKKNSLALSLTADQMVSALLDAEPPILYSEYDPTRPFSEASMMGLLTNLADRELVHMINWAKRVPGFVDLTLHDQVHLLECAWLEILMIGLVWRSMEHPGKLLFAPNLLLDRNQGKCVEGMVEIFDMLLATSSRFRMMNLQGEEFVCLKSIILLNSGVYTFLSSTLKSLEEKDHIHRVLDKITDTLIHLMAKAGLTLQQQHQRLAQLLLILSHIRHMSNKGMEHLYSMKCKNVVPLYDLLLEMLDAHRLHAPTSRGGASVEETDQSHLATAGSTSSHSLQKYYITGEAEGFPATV
Retinoic acid receptor RXR-alpha (Homo sapiens), sequence (P19793 whole entry, looked up, the tested form may be a part): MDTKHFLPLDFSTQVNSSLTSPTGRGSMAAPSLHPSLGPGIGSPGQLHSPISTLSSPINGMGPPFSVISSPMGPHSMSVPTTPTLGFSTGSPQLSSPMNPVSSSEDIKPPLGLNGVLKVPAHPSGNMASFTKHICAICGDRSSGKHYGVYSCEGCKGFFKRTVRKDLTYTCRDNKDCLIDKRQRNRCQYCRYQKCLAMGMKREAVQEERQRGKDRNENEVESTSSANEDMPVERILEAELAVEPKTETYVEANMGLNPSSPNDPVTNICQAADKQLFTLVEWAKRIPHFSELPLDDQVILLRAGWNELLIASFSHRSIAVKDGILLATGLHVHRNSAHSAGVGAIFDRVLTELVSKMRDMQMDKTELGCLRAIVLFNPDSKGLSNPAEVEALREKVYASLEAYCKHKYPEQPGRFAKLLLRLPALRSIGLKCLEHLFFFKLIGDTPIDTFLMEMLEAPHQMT
Peroxisome proliferator-activated receptor gamma (Homo sapiens), sequence (P37231 whole entry, looked up, the tested form may be a part): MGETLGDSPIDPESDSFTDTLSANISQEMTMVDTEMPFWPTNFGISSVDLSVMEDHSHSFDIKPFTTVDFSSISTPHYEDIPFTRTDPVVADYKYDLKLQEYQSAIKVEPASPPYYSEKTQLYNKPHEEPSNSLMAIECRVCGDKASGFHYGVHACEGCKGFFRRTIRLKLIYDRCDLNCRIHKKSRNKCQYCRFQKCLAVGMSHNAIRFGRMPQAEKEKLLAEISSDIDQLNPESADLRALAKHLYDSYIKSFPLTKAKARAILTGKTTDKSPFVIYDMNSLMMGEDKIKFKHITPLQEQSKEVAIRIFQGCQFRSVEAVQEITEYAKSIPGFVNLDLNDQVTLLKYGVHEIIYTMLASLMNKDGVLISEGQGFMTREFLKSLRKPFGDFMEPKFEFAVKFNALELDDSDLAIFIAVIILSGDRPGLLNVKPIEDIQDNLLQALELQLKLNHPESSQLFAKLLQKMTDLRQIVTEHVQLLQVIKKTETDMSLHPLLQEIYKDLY

Take `CN(N=O)c1ccccc1`: the compound was called inactive in [1].

For `C[N+](C)(C)CC(=O)[O-]`, in [2], the result was inactive.

In the case of `COc1ccc(CO)cc1`, the result in assay [2] and in assay [3] was inactive.

The term AC50 denotes the concentration at which the activity in the assay is half-maximal. In the case of `CC(C)c1ccc(O)cc1`, the compound was called inactive in assay [4], in assay [7], in [8], in assay [9] and in [10]. Besides, the AC50 is 57.9 µM (active) in assay [5] and 50 µM (active) in assay [6].

With `O=[N+]([O-])c1cc([N+](=O)[O-])c2ccccc2c1`, the call in assay [4] was inactive.

For the compound `CCN(CC)C(=S)S`, in [1], the outcome was inactive.

As to `CC(C)COP(=O)(OCC(C)C)OCC(C)C`, the result in assay [11], in [12], in assay [13], in assay [14], in assay [15] and in [16] was inactive. Besides, the outcome in assay [17], in [18], in assay [19] and in [20] was inactive.

Turning to `O=C(O)CCl`, the result in assay [4], in assay [5], in assay [6], in assay [8] and in [9] was inactive.

Regarding `O=c1[nH]c(Cl)c(Cl)cc1Cl`, the compound was classed as inactive in assay [4], in assay [11], in assay [12], in [13], in [14] and in assay [3]. Also, the result in assay [15], in [16], in assay [17], in assay [18] and in assay [20] was inactive. Moreover, the AC50 in assay [19] was 20 µM (active).

Turning to `CCC1CCC(=O)O1` (centres undefined), the compound was classed as inactive in assay [5], in assay [6], in assay [7] and in assay [10].

Take `CC1(C)CC(=O)CC(C)(C)N1[O]`: the result in assay [4] was inactive.

Turning to `C[N+](=O)[O-]`, the outcome in [4] was inactive.

`Nc1ccccc1C(=O)Oc1ccc2ccccc2c1`: the AC50 in assay [1] was 12.8 µM (active).

For `C[C@]12CC[C@H]3[C@@H](CC[C@@]45O[C@@H]4C(O)=C(C#N)C[C@]35C)[C@@H]1CC[C@@H]2O`, the result in [2] and in assay [3] was inactive.

In the case of `CC(=O)/C=C/c1ccccc1`, the outcome in assay [11], in assay [12], in [13], in assay [14], in [18] and in assay [19] was inactive. In addition, in [20], the result was inactive. Moreover, the AC50 was 17.4 µM (active) in assay [15], 27.2 µM (active) in assay [16] and 26.1 µM (active) in [17].

On to `O=C1C=CC(=O)C=C1`, for which the AC50 was 8.8 µM (active) in [11]; 29.9 µM (active) and 12.4 µM (active) in [14]; 17.3 µM (active) and 27.7 µM (active) in assay [15]; 10.9 µM (active) and 28 µM (active) in [16]; 17.8 µM (active) and 24.2 µM (active) in assay [17]; 34.4 µM (active) in assay [18]. Besides, the AC50 in [19] was 5.76 µM (active); in [20], 30.3 µM (active). The result in assay [11], in [12], in assay [13], in assay [3], in [18] and in assay [19] was inactive. Also, the outcome in [20] was inactive.

Values taken from PubChem BioAssay (EPA / NIEHS).
